Assay results as given in PubChem BioAssay (Tox21).
Records with an inconclusive call do not appear. Where a call stands in place of a potency, no number is given. The source made the active and inactive calls. Unless noted, the call rests on the fitted dose curve; in most records, active means well fitted curve in the direction sought with a large enough effect in the repeat runs; inconclusive means weak or mixed curves; inactive means no such curve, though single readings can be large; an effect the other way counts as inactive or inconclusive.

How the values were obtained:
[1] = qHTS assay to identify small molecule antagonists of the estrogen related receptor (ERR) signaling pathway - cell viability counter screen (AID 1224818); further: potency means the concentration at half of the fitted maximal effect;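 further: viability measured after 17.5 h of compound exposure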
Procedure, shortened: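 Cells carrying the ERR pathway reporter were seeded and incubated for 6 hours before compound addition. After a 17.5-hour exposure at 37 C, live-cell protease activity was measured by CellTiter-Fluor fluorescence following 30 minutes of incubation.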

[2] = qHTS assay to identify small molecule antagonists of the estrogen related receptor (ERR) signaling pathway (AID 1224819;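 further: luminescence from an ERR-driven luciferase reporter measured with One-Glo reagent; series mostly up to about 46 µM; nearly all actives have a fitted effect of over 50% in size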)
Procedure, shortened: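 Compounds dissolved in DMSO were pin-transferred onto ERR cells that had been plated 6 h earlier, and cells were then incubated 18 h at 37 C; signal was luciferase luminescence via One-Glo.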

[3] = qHTS assay to identify small molecule agonists of the estrogen related receptor (ERR) signaling pathway (AID 1224820); further: potency means the concentration at half of the fitted maximal effect
Procedure, shortened: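 Quantitative HTS of the LOPAC library used NTP ERR reporter cells treated 18 h at 37 C. Signal is luminescence after One-Glo addition and a 30 min room-temperature incubation.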

[4] = test system: estrogen-related receptor alpha (ERRalpha) with PGC-1alpha coactivator, human; experiment: qHTS assay to identify small molecule antagonists of the estrogen related receptor signaling pathway with the pleiotropic PPARgamma coactivator (PGC) (AID 1224821; calls by dose curve;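 further: series mostly up to about 46 µM; lower luminescence signal means antagonism of PGC/ERR signalling; nearly all actives have a fitted effect of over 50% in size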)
Procedure, shortened: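 Quantitative HTS for antagonism: PGC/ERR cells received compounds after 6 h attachment and were incubated 18 h at 37 C, with luminescence (One-Glo) as the endpoint.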

[5] = qHTS assay to identify small molecule antagonists of the estrogen related receptor signaling pathway with the pleiotropic PPARgamma coactivator (PGC) cell viability counter screen (AID 1224822; further: potency means the concentration at half of the fitted maximal effect;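 further: viability read after 17.5 h compound exposure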)
Procedure, shortened: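 Seed PGC/ERR cells (2,000/well); incubate 6 h at 37 C/5% CO2; pin-transfer compounds in DMSO; incubate 17.5 h at 37 C; add CellTiter-Fluor; after 30 min read fluorescence.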

[6] = qHTS assay to identify small molecule agonists of the estrogen related receptor signaling pathway with the pleiotropic PPARgamma coactivator (PGC) (AID 1224823); further: potency means the concentration at half of the fitted maximal effect
Procedure, shortened: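 Cell-based luciferase assay in the NTP-supplied PGC/ERR line, 2,000 cells/well; 18 h compound exposure at 37 C, luminescence after One-Glo.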

Row | Compound | Potency [1] | Potency [2] | Potency [3] | Potency [4] | Potency [5] | Potency [6]
1 | CN=C(N)NCCC[C@H](N)C(=O)O | inactive | inactive | inactive | inactive | inactive | inactive
2 | CC(C)C[C@H](NC(=O)C1OC1C(=O)O)C(=O)NCCCCN=C(N)N (stereo not given in full) | inactive | inactive | inactive | inactive | inactive | inactive
3 | NCC1OC(OC2C(O)[C@@H](OC3C(O)C(N)CC(N)C3OC3OC(CO)C(O)C(O)C3N)O[C@@H]2CO)C(N)C(O)C1O (stereo not given in full) | inactive | inactive | inactive | inactive | inactive | inactive
4 | CCC(CO)Nc1nc(NCc2ccccc2)c2ncn(C(C)C)c2n1 (stereo not given) | inactive | inactive | inactive | inactive | inactive | inactive
5 | NC(N)=[N+]1CCc2ccccc2C1 | inactive | inactive | inactive | inactive | inactive | inactive
6 | CCCOC(=O)c1c(-c2ccccc2)nc(CC)c(C(=O)SCC)c1CCC | inactive | inactive | inactive | inactive | inactive | inactive
7 | Cc1ccc2c(c1)C(N1CCN(C)CC1)=Nc1cccnc1N2 | inactive | inactive | inactive | inactive | inactive | inactive
8 | C=CCn1c(=O)c2c(nc(-c3ccc(S(=O)(=O)O)cc3)n2C)n(C)c1=O | inactive | inactive | inactive | inactive | inactive | inactive
9 | Nc1nc2c(ncn2[C@@H]2O[C@H](CO)[C@@H](O)[C@@H]2O)c(=O)[nH]1 | inactive | inactive | inactive | inactive | inactive | inactive
10 | O=C1NC(=O)/C(=C/c2ccc(-c3ccc(F)cc3O)o2)S1 | inactive | inactive | inactive | inactive | inactive | inactive
11 | O=C(O)CCCC[C@@H]1CCSS1 | inactive | inactive | inactive | inactive | inactive | inactive
12 | CCCCCCCCCCCCCCCCCCOC[C@H](COP(=O)([O-])OCC[N+](C)(C)C)OC | inactive | inactive | inactive | inactive | inactive | inactive
13 | COC(=O)[C@H]1[C@H]2C[C@H]3c4[nH]c5ccccc5c4CCN3C[C@H]2CC[C@@H]1O | inactive | inactive | inactive | inactive | inactive | inactive
14 | O=C(OCCN1CCOCC1)C1(c2ccccc2)CCCCC1 | inactive | inactive | inactive | inactive | inactive | inactive
15 | Cc1ccc(O)c(N=Nc2ccccc2)n1 | inactive | inactive | 8.41 µM (active) | inactive | 5.52 µM (active) | inactive
16 | CCNC(=O)[C@H]1O[C@@H](n2cnc3c(N)nc(NCCc4ccc(CCC(=O)O)cc4)nc32)[C@H](O)C1O (stereo not given in full) | inactive | inactive | inactive | inactive | inactive | 1.28 µM (active)
17 | CCCCCCCCCC[Si](C)(C)CCC(=O)NC(Cc1ccc(C)cc1)c1ccccc1 (stereo not given) | inactive | inactive | inactive | inactive | inactive | inactive
18 | O=C(O)c1cc2cc(Cc3cccnc3)ccc2o1 | inactive | inactive | inactive | inactive | inactive | inactive
19 | CC1C(=O)N(C)C(=O)c2nc[nH]c21 (stereo not given) | inactive | inactive | inactive | inactive | inactive | inactive
20 | NCCSSCCN | inactive | inactive | inactive | inactive | inactive | inactive

Row | Compound | Potency [1] | Potency [2] | Potency [3] | Potency [4] | Potency [5] | Potency [6]
21 | N=c1ccn2c(n1)O[C@H]1C(O)[C@@H](CO)O[C@H]12 (stereo not given in full) | inactive | inactive | inactive | inactive | inactive | inactive
22 | O=c1onc2n1-c1cc(Br)ccc1OC2 | inactive | inactive | inactive | inactive | inactive | inactive
23 | COC1(C2=NCCN2)COc2ccccc2O1 (stereo not given) | inactive | inactive | inactive | inactive | inactive | inactive
24 | COCCOc1cc2nc[nH]c(=O)c2cc1OCCOC | inactive | inactive | inactive | inactive | inactive | inactive
25 | C1CCc2nnnn2CC1 | inactive | inactive | inactive | inactive | inactive | inactive
26 | CCC(NC(C)C)C(O)c1ccc(O)c(O)c1 (stereo not given) | inactive | inactive | inactive | inactive | inactive | inactive
27 | O=c1[nH]c2ccccc2c2ccccc12 | inactive | inactive | inactive | inactive | inactive | inactive
28 | N[C@H]1CONC1=O | inactive | inactive | inactive | inactive | inactive | inactive
29 | Nc1cc(Cl)c(NC2=NCCN2)c(Cl)c1 | inactive | inactive | inactive | inactive | inactive | inactive
30 | CC(C)(C)c1onc(OCP(=O)(O)O)c1CC(N)C(=O)O (stereo not given) | inactive | inactive | inactive | inactive | inactive | inactive
31 | CC(N)(Cc1ccc(O)cc1)C(=O)O (stereo not given) | inactive | inactive | inactive | inactive | inactive | inactive
32 | c1ccc2nc(C3=NCCN3)ccc2c1 | inactive | inactive | inactive | inactive | inactive | inactive
33 | O=C(O)CNC(=O)C(CS)Cc1ccccc1 (stereo not given) | inactive | inactive | inactive | inactive | inactive | inactive
34 | CO/N=C(\C(=O)N[C@@H]1C(=O)N2C(C(=O)O)=C(CSc3nc(=O)c(O)nn3C)CSC12)c1csc(N)n1 (stereo not given in full) | inactive | inactive | inactive | inactive | inactive | inactive
35 | CC(=O)N[C@@H](Cc1c[nH]c2ccccc12)C(=O)OCc1cc(C(F)(F)F)cc(C(F)(F)F)c1 | inactive | inactive | inactive | inactive | inactive | inactive
36 | Cn1c(=O)c2[nH]c(-c3ccccc3)nc2n(C)c1=O | inactive | inactive | inactive | inactive | inactive | inactive
37 | CC[N+](CC)(CC)CC(=O)Nc1c(C)cccc1C | inactive | inactive | inactive | inactive | inactive | inactive
38 | Cc1cccc(C#Cc2ccccc2)n1 | inactive | inactive | 12.8 µM (active) | inactive | inactive | 9.44 µM (active)
39 | Cc1ccc([N+](=O)[O-])cc1S(=O)(=O)N(C)C | inactive | inactive | inactive | inactive | inactive | inactive
40 | CNc1ncnc2c1ncn2[C@H]1C[C@H](OP(=O)(O)O)[C@@H](COP(=O)(O)O)O1 | inactive | inactive | inactive | inactive | inactive | inactive

Row | Compound | Potency [1] | Potency [2] | Potency [3] | Potency [4] | Potency [5] | Potency [6]
41 | CCCCCCCCCCCCCCCCCC(=O)OC(CC(=O)O)C[N+](C)(C)C (stereo not given) | inactive | inactive | inactive | inactive | inactive | inactive
42 | O=S(=O)(c1cccc2c(Cl)cccc12)N1CCCNCC1 | inactive | inactive | inactive | inactive | inactive | inactive
43 | COc1ccc2c(c1)CCC1C2CC[C@@]2(C)C1CC[C@@H]2NCCCCCCN1C(=O)C=CC1=O (stereo not given in full) | inactive | inactive | inactive | inactive | inactive | inactive
44 | O=C(O)Cc1ccc(O)c(O)c1 | inactive | inactive | inactive | inactive | inactive | inactive
45 | N[C@H](CO)C(=O)O | inactive | inactive | inactive | inactive | inactive | inactive
46 | CC(C)Cc1ccc([C@H](C)C(=O)O)cc1 | inactive | inactive | inactive | inactive | inactive | inactive
47 | S=C(S)OC1CC2CC1C1CCCC21 (stereo not given) | inactive | inactive | inactive | inactive | inactive | inactive
48 | N=C(N)SCCc1cnc[nH]1 | inactive | inactive | inactive | inactive | inactive | inactive
49 | NC(N)=NC(N)=Nc1cccc(Cl)c1 | inactive | inactive | inactive | inactive | inactive | inactive
50 | CCCn1c(=O)c2[nH]c(-c3ccc(S(=O)(=O)O)cc3)nc2n(CCC)c1=O | inactive | inactive | inactive | inactive | inactive | inactive
51 | O=c1cc(-c2ccccc2)oc2c(O)c(O)ccc12 | inactive | inactive | inactive | inactive | inactive | inactive
52 | C=CC(N)CCC(=O)O (stereo not given) | inactive | inactive | inactive | inactive | inactive | inactive
53 | O=Nc1c(-c2c(O)[nH]c3cc(Br)ccc23)[nH]c2ccccc12 | 16.2 µM (active) | inactive | 1.68 µM (active) | inactive | 11.4 µM (active) | 1.14 µM (active)
54 | NC(N)=N[C@@H](CCC(=O)O)C(=O)O | inactive | inactive | inactive | inactive | inactive | inactive
55 | CN1C2CCCC1CC(NC(=O)c1nn(C)c3ccccc13)C2 (stereo not given) | inactive | inactive | inactive | inactive | inactive | inactive
56 | COC(=O)C(N)Cc1ccc(Cl)cc1 (stereo not given) | inactive | inactive | inactive | inactive | inactive | inactive
57 | C[N+]1(CCCCC[N+]2(C)CCCC2)CCCC1 | inactive | inactive | inactive | inactive | inactive | inactive
58 | Nc1ccc(-c2nc3ccc(-c4nc5ccc(N)cc5[nH]4)cc3[nH]2)cc1 | inactive | inactive | inactive | inactive | inactive | inactive
59 | CN(CC[C@@H](Oc1ccc(C(F)(F)F)cc1)c1ccccc1)CC(=O)O | inactive | inactive | inactive | inactive | inactive | inactive
60 | CC(=O)O[C@H]1CC2(C)[C@@H](C[C@@H](O)[C@H]3[C@@]4(C)CC[C@@H](O)[C@@H](C)[C@@H]4CC[C@@]32C)C1=C(CCC=C(C)C)C(=O)O (stereo not given in full) | inactive | inactive | inactive | inactive | inactive | inactive
